Here are results for seven compounds from PubChem BioAssay (NCATS).

In assay [1] the target is Lysosomal acid glucosylceramidase (Homo sapiens) (UniProt P04062). As to the kind of experiment: Glucocerebrosidase-p2 (AID 348; in the data active = potency below about 10 µM; also: potency is read from the fitted curve at half-maximal effect). Particulars: purified GBA, blue fluorogenic substrate, 40 min. A digest of the protocol:
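Normal human glucocerebrosidase (0.2 nM) with blue fluorogenic substrate (80 uM final) in citrate/phosphate pH 5.9 with 10mM sodium taurocholate, 0.01% tween-20; 40 min RT, NaOH/glycine stop; fluorescence Ex 365/Em 440; AC50 from a titration from 0.6 nM upwards.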

A short description of assay [2]: AP1 Signaling Pathway (AID 357; active = well fitted curve in either direction with a large enough effect, not every such curve was filed as active;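 also: ME-180 reporter cells stimulated with EGF at its EC50 level; % is scaled to controls: 0 for no effect and ±100 for the full control effect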). Particulars: ME-180 AP-1-bla reporter, EGF-induced, beta-lactamase ratio, 5 h; at 7.69 µM (top of the series) unless noted. A digest of the protocol: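 AP-1-bla ME-180 cells, Opti-MEM + 0.5% dialyzed FBS, plated overnight 37 °C. Cpd titration + EC50 EGF, 5 h 37 °C. CCF4 2.5 h RT; ex 405, em 460/530 ratio → %activity, AC50.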
In assay [3] the target is Cytochrome P450 1A2 (Homo sapiens) (UniProt P05177). As to the kind of experiment: p450-cyp1a2 (AID 410; calls by dose curve; also: potency is read from the fitted curve at half-maximal effect;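 as to activity change, negative = inhibition: -100% = full effect of reference inhibitor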). Particulars: recombinant CYP1A2, luciferin-ME demethylation, luminescence; series mostly up to 57 µM. A digest of the protocol:
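O-Demethylation of luciferin 6' methyl ether by human CYP1A2 is monitored as luciferase luminescence. Substrate sits at Km (100uM); enzyme is 20nM. Values are scaled to 57 uM furafylline as maximal inhibition.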

Assay [4] in a line: NFAT Signaling Pathway (AID 444; active = well fitted curve in either direction with a large enough effect, not every such curve was filed as active;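 also: carbachol stimulus at about its EC50 of 1 µM final; % is scaled to controls: 0 for no effect and ±100 for the full control effect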). The conditions noted are these: Jurkat NFAT-bla M1, carbachol, beta-lactamase ratio, 5 h; at 7.69 µM (top of the series) unless noted. A digest of the protocol: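 Read-out: CCF4 FRET ratio (460 nm/530 nm) after 1 h RT dye loading, used for %activity and AC50 from titration series. Cells: Jurkat NFAT-β-lactamase/M1 line, treated with compound plus 1 uM carbachol for 5 h, 37 °C.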

A short description of assay [5]: Stat Signaling Pathway (AID 446; active = well fitted curve in either direction with a large enough effect, not every such curve was filed as active;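 also: ME-180 cervical cancer cells given 40 pM IL-6 alongside compound; SIE-controlled beta-lactamase reporter measured as 460/530 nm FRET emission ratio; % is scaled to controls: 0 for no effect and ±100 for the full control effect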). The conditions noted are these: ME-180 (cervical carcinoma) SIE beta-lactamase reporter, IL-6 stimulated, 5 h; at 7.69 µM (top of the series) unless noted. Summed up: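 Overnight-plated ME-180 cells bearing a STAT Inducible Element beta-lactamase reporter; 5 h co-exposure to compound and 40 pM IL-6; values normalized to 300 pM IL-6 and 125 nM JAK inhibitor controls.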

The target in assay [6] is Glucocorticoid receptor (Homo sapiens) (UniProt P04150). As to the kind of experiment: GR-GFP Redistribution (AID 450;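 active = compounds whose dose series gives a full or clear partial fitted curve of increased nuclear translocation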; also: potency is read from the fitted curve at half-maximal effect). Particulars: U2OS GR-GFP nuclear translocation, laser cytometry, 2 h.
Assay [7] shares this target. The assay can be described thus: GR-EFC Redistribution (AID 451; calls by dose curve; also: potency is read from the fitted curve at half-maximal effect). The conditions noted are these: CHO-K1 GR-EFC translocation, beta-gal luminescence, 2 h. Summed up:
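Translocation of GR-ED fusion to nuclear EA restores b-gal, read by luminescence after 1 h room-temperature detection. Engineered CHO-K1 biosensor cells, 1,000/well, exposed 2 h at 37 C to titrations up to 46 uM final.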

For assay [8], the target named is Mitogen-activated protein kinase 10 (Mus musculus) (UniProt Q61831). As to the kind of experiment: JNK3 AlphaScreen Assay (AID 530; active = well fitted curve in either direction with a large enough effect, not every such curve was filed as active;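 also: kinase came from lysate of stimulated human HepG2 cells; signal reports phosphorylation of biotinylated GST-cJun 1-79 at Ser73 with 10 µM ATP; % is scaled to controls: 0 for no effect and ±100 for the full control effect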). Particulars: JNK3 lysate, c-Jun phosphorylation; series mostly up to 57.1 µM. Summed up: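 qHTS titrations with 15 min compound pre-incubation before adding ATP (10 uM final). Read-out: AlphaScreen of Ser73-phosphorylated biotin-GST-cJun using HepG2 lysate JNK3 activated by IL-1β and TNFα.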

The target in assay [9] is 3',5'-cyclic-AMP phosphodiesterase 4B (Homo sapiens) (UniProt Q07343). As to the kind of experiment: qHTS Assay for Inhibitors of PDE-IV (AID 607; active = well fitted activation curve with a large enough effect in the main read-out, with a control signal flat, not every such curve was filed as active; also: % of control where 0% means no effect). Particulars: HEK293 ACTOne CNG channel cells, membrane potential fluorescence; series mostly up to 22.9 µM. A digest of the protocol: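 Live HEK293 cells with a modified cyclic nucleotide-gated (CNG) channel report intracellular cAMP via membrane-potential dye fluorescence (ex 535/em 590 nm). Endogenous PDE-IV was targeted. Compounds were tested at up to 22.9 uM final; RO 20-1724 100 uM served as control.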
On the technique in general: Quantitative high-throughput screening tests each substance at several concentrations.

Assay [10] deals with Cytochrome P450 3A4 (Homo sapiens) (UniProt P08684). As to the kind of experiment: qHTS Assay for Activators of Cytochrome P450 3A4 (AID 885). Also: nearly all actives have a fitted effect of over 65% in size. The conditions noted are these: recombinant CYP3A4, Luciferin-PPXE luminescence, 60 min; series mostly up to 57.1 µM. A digest of the protocol: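 Using 20nM recombinant human CYP3A4 in potassium phosphate (200mM), substrate Luciferin-PPXE at 25uM, luminescent luciferin detection followed a 60-min RT NADPH reaction; data scaled to 57 uM ketoconazole.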

In assay [11] the target is Dual specificity protein kinase CLK4 (Homo sapiens) (UniProt Q9HAZ1). The assay can be described thus: qHTS Assay for Inhibitors of CDC-like Kinase 4 (Kinase-Glo Assay) (AID 1770). Also: nearly all actives have a fitted effect of over 65% in size. Also: potency is read from the fitted curve at half-maximal effect. The conditions noted are these: recombinant Clk4, Kinase-Glo ATP depletion luminescence; series mostly up to 66.7 µM. A digest of the protocol: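 Readout: Kinase-Glo luminescence from ATP left after a 4.5 h room-temperature reaction of 25 nM Clk4 with 100 uM RS peptide and 1 uM ATP (final). Buffer: 25 mM Tris pH 7.5, 10 mM MgCl2.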

For assay [12] the target is unchanged. The assay can be described thus: qHTS Assay for Inhibitors of CDC-like Kinase 4 (ADP-FP Assay) (AID 1795).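 Also: recombinant human CLK4 phosphorylating RS repeat peptide at 1 µM ATP; % is scaled to controls: 0 for no effect and ±100 for the full control effect; nearly all actives have a fitted effect of over 60% in size.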 The conditions noted are these: Transcreener ADP fluorescence polarization; series mostly up to 50 µM. A digest of the protocol: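 FP readout: Orange Transcreener ADP2 tracer (4 nM) plus ADP antibody, read after 30 min at room temperature. Kinase step: 6.25 nM Clk4, 100 uM RS peptide, 1 uM ATP, pH 7.5, 1 h.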

In assay [13] the target is Ubiquitin carboxyl-terminal hydrolase 1 (Homo sapiens) (UniProt O94782). The assay can be described thus: Inhibitors of USP1/UAF1: Pilot qHTS (AID 504865).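 Also: rhodamine fluorescence freed from ubiquitin-rhodamine substrate followed over time; top concentration of the series differs between compounds; % is scaled to controls: 0 for no effect and ±100 for the full control effect; nearly all actives have a fitted effect of over 35% in size.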 Particulars: purified USP1/UAF1, Ub-rhodamine cleavage fluorescence; series mostly up to 54.9 µM. Summed up:
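1nM USP1/UAF1 + cpd, 15 min RT; start w/ Ub-Rho 150nM final; kinetic FL 480/540 nm, 6 reads q60 s. Buffer 50mM HEPES pH 7.8, 0.5mM EDTA, 1mM TCEP, 0.01% Tween-20, 0.1 mg/ml BSA.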

A short description of assay [14]: Primary qHTS for small molecule stabilizers of the endoplasmic reticulum resident proteome: Secreted ER Calcium Modulated Protein (SERCaMP) assay (AID 1508630). Also: % is scaled to controls: 0 for no effect and ±100 for the full control effect. Particulars: SH-SY5Y GLuc-SERCaMP (Gaussia luciferase released on ER calcium loss) secretion, thapsigargin, luminescence; series mostly up to 38.4 µM. Summed up: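 The SH-SY5Y reporter protocol was run at 3 concentrations up to 38.3 uM (primary) or 11 concentrations (follow-up): 16 h compound, 100 nM thapsigargin for 4 h, then extracellular luciferase luminescence.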

The target of assay [15] is Cytochrome P450 3A4 (Homo sapiens) (UniProt P08684). As to the kind of experiment: qHTS Assay for Inhibitors and Substrates of Cytochrome P450 3A4 (AID 884). Also: potency is read from the fitted curve at half-maximal effect; nearly all actives have a fitted effect of over 50% in size. The conditions noted are these: recombinant CYP3A4, Luciferin-PPXE luminescence; series mostly up to 57.1 µM. A digest of the protocol: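 Luminescent readout of luciferin produced by CYP3A4 (20 nM) dealkylation of Luciferin-PPXE, 25 uM (its KM). NADPH-driven reaction ran 60 min at RT after 10 min compound preincubation; data scaled to 57 uM ketoconazole as 100% inhibition.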

The target in assay [16] is Dual specificity protein kinase CLK4 (Homo sapiens) (UniProt Q9HAZ1). As to the kind of experiment: qHTS Assay for Inhibitors of CDC-like Kinase 4 (ADP-Glo Assay) (AID 1771). Also: potency is read from the fitted curve at half-maximal effect; nearly all actives have a fitted effect of over 70% in size. The conditions noted are these: recombinant CLK4, ADP-Glo luminescence; series mostly up to 80 µM. Summed up:
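Compounds are pin-transferred onto substrate mix (100 uM RS peptide, 1 uM ATP), then 25 nM Clk4 is added. After 1 hr at room temperature, ADP-Glo reagent runs 45 min, detection reagent 30 min, then luminescence is read.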

For assay [17], the target named is Cytochrome P450 2C9 (Homo sapiens) (UniProt P11712). The assay can be described thus: qHTS Assay for Inhibitors and Substrates of Cytochrome P450 2C9 (AID 883). Also: % is scaled to controls: 0 for no effect and ±100 for the full control effect; nearly all actives have a fitted effect of over 60% in size. Particulars: recombinant CYP2C9, luciferin-H luminescence, 60 min; series mostly up to 57.1 µM. Summed up:
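Inhibition of CYP2C9 is scored as loss of luminescence, with 57uM sulphaphenazole defining 100% inhibition. Substrate Luciferin-H is used at 100uM, equal to its KM; enzyme at 10nM in 25mM KPO4, 60 min at 37C with NADPH regeneration.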

For assay [18], the target named is Cytochrome P450 2C19 (Homo sapiens) (UniProt P33261). As to the kind of experiment: qHTS Assay for Inhibitors and Substrates of Cytochrome P450 2C19 (AID 899). Also: potency is read from the fitted curve at half-maximal effect; nearly all actives have a fitted effect of over 60% in size. Particulars: recombinant CYP2C19, luciferin-H EGE luminescence; series mostly up to 57.1 µM. Summed up:
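5nM enzyme + 10uM Luciferin-H EGE (=KM), 50mM KPO4; cpd pin-transferred, 10 min 37C; NADPH regen, 60 min 37C; stopped w/ luciferin detection reagent, 20 min; luminescence. Normalized to 57uM ketoconazole (AC100).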

For assay [19], the target named is Cytochrome P450 2D6 (Homo sapiens) (UniProt P10635). The assay can be described thus: qHTS Assay for Inhibitors and Substrates of Cytochrome P450 2D6 (AID 891). Also: potency is read from the fitted curve at half-maximal effect; nearly all actives have a fitted effect of over 60% in size. Particulars: recombinant CYP2D6, luciferin-ME EGE luminescence; series mostly up to 57.1 µM. A digest of the protocol:
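Luminescent read-out of luciferin formed by 5 nM human CYP2D6 demethylating 30 uM Luciferin-ME EGE (Km level) over 60 min at room temperature after NADPH regeneration addition. Data normalized to full inhibition by 1.43 uM quinidine.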

Unmarked numbers belong to inactive results. Results filed as inconclusive are left out. Active and inactive are the calls of the source. Unless noted, calls follow the shape of the dose curve; as a rule, active = well fitted curve in the direction sought with a large enough effect; inconclusive = small, poorly fitted or top-dose-only effect, or another doubt; inactive = no such curve, though single readings can be large; an effect the other way counts as inactive or inconclusive. Some results are limits rather than exact numbers.

Chain of Ubiquitin carboxyl-terminal hydrolase 1 (Homo sapiens) (O94782 whole entry, looked up): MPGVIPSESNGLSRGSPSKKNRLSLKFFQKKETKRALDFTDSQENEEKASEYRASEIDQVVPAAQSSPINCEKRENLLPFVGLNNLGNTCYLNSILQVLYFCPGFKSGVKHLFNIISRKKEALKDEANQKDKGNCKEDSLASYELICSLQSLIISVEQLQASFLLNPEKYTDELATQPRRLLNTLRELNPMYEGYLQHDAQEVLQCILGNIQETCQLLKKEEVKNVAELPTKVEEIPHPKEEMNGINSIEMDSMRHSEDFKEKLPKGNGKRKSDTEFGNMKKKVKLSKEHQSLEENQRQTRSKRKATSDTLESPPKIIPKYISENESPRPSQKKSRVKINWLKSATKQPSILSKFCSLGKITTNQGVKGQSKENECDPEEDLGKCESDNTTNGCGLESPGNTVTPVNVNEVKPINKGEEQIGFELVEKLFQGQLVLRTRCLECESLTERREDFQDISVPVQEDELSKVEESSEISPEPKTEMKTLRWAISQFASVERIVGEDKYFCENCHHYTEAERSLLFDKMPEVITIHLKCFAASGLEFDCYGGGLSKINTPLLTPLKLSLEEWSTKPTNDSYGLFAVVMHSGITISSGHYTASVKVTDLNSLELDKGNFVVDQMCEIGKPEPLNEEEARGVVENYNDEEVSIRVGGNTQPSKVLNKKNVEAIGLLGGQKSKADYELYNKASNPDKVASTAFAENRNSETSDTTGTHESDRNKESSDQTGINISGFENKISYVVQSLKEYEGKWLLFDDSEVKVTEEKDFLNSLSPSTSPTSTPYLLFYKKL
Chain of Cytochrome P450 3A4 (Homo sapiens) (P08684 whole entry, looked up): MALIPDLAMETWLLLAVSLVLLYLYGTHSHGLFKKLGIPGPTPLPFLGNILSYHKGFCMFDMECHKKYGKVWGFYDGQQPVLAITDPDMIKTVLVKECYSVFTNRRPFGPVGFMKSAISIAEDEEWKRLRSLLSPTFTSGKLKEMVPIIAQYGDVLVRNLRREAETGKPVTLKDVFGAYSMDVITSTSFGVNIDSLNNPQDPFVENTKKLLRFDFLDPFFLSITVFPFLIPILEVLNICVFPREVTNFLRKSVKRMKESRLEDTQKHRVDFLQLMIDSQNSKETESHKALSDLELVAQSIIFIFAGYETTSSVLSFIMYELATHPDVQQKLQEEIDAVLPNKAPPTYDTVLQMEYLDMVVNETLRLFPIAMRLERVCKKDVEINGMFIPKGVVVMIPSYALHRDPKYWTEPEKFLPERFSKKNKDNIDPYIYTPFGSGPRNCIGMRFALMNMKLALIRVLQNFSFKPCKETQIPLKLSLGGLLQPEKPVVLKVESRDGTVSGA
Chain of Lysosomal acid glucosylceramidase (Homo sapiens) (P04062 whole entry, looked up): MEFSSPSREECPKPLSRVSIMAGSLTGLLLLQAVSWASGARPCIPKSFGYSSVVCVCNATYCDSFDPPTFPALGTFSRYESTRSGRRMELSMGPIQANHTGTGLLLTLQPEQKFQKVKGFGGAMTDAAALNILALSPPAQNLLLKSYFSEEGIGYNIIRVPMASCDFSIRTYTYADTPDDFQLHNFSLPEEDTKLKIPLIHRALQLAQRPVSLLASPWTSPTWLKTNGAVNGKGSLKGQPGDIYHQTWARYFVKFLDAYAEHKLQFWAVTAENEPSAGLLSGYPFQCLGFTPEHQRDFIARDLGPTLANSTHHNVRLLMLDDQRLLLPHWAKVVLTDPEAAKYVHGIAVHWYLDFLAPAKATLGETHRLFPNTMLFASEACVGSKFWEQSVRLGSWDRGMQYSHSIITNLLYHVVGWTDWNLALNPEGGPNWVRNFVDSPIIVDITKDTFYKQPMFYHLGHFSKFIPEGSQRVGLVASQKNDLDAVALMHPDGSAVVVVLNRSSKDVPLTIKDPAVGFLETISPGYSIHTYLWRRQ
Chain of Glucocorticoid receptor (Homo sapiens) (P04150 whole entry, looked up): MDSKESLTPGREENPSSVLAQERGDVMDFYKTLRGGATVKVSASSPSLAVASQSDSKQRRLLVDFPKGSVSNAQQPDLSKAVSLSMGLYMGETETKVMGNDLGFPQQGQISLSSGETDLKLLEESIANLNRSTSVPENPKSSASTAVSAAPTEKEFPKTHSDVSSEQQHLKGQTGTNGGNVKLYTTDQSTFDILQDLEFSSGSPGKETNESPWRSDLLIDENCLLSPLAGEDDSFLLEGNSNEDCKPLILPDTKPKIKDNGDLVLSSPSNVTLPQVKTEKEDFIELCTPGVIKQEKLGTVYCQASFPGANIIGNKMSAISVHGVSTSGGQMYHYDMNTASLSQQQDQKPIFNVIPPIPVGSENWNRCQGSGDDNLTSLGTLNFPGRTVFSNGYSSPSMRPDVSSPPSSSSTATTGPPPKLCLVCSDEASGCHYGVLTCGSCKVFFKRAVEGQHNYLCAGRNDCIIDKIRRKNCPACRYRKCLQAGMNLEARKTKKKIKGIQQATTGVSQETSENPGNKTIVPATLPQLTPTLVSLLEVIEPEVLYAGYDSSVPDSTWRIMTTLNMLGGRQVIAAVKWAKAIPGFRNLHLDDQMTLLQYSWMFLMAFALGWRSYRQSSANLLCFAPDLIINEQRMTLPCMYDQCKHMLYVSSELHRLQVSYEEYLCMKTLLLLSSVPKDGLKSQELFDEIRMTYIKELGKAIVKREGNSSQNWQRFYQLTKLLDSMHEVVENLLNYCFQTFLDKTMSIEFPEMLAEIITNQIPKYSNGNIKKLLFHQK
Chain of Dual specificity protein kinase CLK4 (Homo sapiens) (Q9HAZ1 whole entry, looked up): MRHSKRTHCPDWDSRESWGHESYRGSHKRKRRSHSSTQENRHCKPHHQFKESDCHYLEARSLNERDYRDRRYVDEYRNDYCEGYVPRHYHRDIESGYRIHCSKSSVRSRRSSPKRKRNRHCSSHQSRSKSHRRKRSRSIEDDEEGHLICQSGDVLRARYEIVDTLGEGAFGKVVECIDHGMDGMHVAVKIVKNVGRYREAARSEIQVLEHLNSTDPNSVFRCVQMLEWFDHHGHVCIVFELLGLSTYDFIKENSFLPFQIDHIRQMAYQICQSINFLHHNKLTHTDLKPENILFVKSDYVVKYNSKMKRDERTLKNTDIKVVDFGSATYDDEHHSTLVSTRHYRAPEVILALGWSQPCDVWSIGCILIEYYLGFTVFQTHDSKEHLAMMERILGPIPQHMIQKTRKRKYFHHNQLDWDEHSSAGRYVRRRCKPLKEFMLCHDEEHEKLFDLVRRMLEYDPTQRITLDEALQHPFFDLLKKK
Chain of Cytochrome P450 1A2 (Homo sapiens) (P05177 whole entry, looked up): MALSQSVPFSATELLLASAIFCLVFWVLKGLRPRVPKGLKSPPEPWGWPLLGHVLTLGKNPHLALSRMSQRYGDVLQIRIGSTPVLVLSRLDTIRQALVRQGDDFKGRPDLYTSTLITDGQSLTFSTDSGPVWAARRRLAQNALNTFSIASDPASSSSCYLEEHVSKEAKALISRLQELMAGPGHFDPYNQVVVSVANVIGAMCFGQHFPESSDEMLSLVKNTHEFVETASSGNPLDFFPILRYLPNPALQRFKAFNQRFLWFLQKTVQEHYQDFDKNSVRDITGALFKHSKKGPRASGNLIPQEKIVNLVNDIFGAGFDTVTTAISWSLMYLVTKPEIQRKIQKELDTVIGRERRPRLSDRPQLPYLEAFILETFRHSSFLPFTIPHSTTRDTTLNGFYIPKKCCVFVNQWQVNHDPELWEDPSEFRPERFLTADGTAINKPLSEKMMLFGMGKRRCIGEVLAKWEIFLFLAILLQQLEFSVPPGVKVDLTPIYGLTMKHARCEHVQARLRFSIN
Chain of 3',5'-cyclic-AMP phosphodiesterase 4B (Homo sapiens) (Q07343 whole entry, looked up): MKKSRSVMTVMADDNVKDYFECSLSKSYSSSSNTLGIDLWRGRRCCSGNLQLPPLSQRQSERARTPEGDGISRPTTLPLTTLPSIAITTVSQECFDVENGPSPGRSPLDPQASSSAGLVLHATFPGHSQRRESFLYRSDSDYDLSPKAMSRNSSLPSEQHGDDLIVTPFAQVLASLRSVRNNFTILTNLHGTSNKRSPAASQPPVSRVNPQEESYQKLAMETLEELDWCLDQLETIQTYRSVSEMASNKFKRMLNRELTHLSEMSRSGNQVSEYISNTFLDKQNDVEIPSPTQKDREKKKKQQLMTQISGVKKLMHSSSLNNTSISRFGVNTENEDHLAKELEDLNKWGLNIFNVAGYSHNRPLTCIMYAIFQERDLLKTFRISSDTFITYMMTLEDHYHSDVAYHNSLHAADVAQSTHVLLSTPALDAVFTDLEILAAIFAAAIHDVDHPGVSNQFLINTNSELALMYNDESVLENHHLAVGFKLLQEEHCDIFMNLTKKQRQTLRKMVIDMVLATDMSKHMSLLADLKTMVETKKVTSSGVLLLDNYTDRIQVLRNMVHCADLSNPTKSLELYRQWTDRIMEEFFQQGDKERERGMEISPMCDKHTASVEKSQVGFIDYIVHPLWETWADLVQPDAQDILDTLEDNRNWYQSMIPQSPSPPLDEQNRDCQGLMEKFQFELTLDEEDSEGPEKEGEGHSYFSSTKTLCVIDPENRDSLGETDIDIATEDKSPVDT
Chain of Cytochrome P450 2C19 (Homo sapiens) (P33261 whole entry, looked up): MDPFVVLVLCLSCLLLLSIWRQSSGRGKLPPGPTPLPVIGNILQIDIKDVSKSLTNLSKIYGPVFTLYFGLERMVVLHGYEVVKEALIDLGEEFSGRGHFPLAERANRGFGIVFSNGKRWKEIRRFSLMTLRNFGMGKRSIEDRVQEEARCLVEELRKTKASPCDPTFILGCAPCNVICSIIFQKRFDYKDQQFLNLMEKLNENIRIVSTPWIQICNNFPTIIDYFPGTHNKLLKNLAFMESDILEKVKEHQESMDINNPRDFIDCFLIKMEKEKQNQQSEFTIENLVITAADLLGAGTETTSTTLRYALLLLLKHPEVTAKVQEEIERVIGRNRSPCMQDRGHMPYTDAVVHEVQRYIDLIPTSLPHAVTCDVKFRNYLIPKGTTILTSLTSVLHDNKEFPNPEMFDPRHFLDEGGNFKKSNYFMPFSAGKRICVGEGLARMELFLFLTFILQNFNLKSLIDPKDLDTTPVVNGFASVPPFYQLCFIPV

On to `COc1ncc2nc(C)c(=O)n(-c3ccccc3)c2n1`, for which the Potency in assay [1] is above 11.4 µM; in assay [3] it was 5.01 µM (active); in [6] it was above 9.22 µM; in assay [7] it was above 46 µM. In addition, the activity change, negative = inhibition was -2.25% in assay [2] and 2.66% in [4]. For the same compound, the activity, negative = inhibition in assay [5] is -8.97%. Moreover, the Potency result in [8], in [9], in [10], in assay [11], in assay [12] and in assay [13] was “inactive” each time. In assay [14], the outcome was inactive.
Take `N#Cc1cccc(-c2nccc(NCc3cccnc3)n2)c1`: the Potency is above 11.4 µM in [1]; 0.251 µM (active) in assay [3]; above 46 µM in assay [6]; above 46 µM in assay [7]; 0.794 µM (active) in assay [15]; 14.1 µM (active) in assay [11]. The Potency in [16] was 14.1 µM (active). Further, in assay [4], the activity change, negative = inhibition was 16.5%. The activity, negative = inhibition in [5] is 0.752%. In addition, the Potency entry in [8], in assay [10] and in [13] was “inactive” each time. For the same compound, the result in assay [14] was inactive.
Consider `COc1ccc(Oc2ncc3nc(-c4cn(C)c5ccccc45)c(=O)n(C)c3n2)cc1`, for which the Potency was above 11.4 µM in assay [1], above 9.22 µM in [6] and above 46 µM in assay [7]. The activity change, negative = inhibition in [2] was -24.2%; in assay [4] it was -8.09%. For the same compound, the Potency entry in assay [3], in assay [8], in assay [9], in assay [17], in assay [10] and in assay [11] was “inactive” throughout. Besides, the Potency result in assay [12] and in assay [13] was “inactive” each time. Besides, in [5], the activity, negative = inhibition was 1.51%. In addition, the outcome in [14] was inactive.
Turning to `CNc1ncnc2ccc(-c3ccccc3C#N)cc12`, the figures for the activity change, negative = inhibition in assay [2] and in [4] were 21.4% and 23.3%, respectively. Further, the Potency in assay [3] was 1 µM (active); in assay [6], above 46 µM; in assay [7] it was above 46 µM; in [11], 6.31 µM (active); in assay [16] it was 7.08 µM (active). Further, the activity, negative = inhibition in assay [5] was -1.74%. For the same compound, the Potency result in assay [8], in assay [9], in [10] and in [13] was “inactive” in each case. The outcome in assay [14] was inactive.
Consider `CCNc1ncc2nc(C)c(=O)n(C[C@H]3CCCO3)c2n1`, for which the Potency in [1] is above 11.4 µM; in [3] it was 3.98 µM (active); in [6], above 9.22 µM; in assay [7], above 46 µM. Also, the figures for the activity change, negative = inhibition in [2] and in assay [4] were 3.27% and -7.96%, respectively. The activity, negative = inhibition in [5] was -8.96%. The Potency entry in assay [8], in assay [9], in assay [11], in assay [12] and in assay [13] was “inactive” throughout. Further, the result in assay [14] was inactive.
Regarding `CN(C)c1ccc(-c2cncnc2Nc2ccc(F)cc2)cc1`, the Potency in assay [1] was above 11.4 µM; in assay [6] it was above 46 µM; in assay [7], above 46 µM; in [15], 0.794 µM (active); in assay [18], 0.794 µM (active); in [11], 10 µM (active). Moreover, the Potency in assay [16] is 10 µM (active). Further, in assay [5], the activity, negative = inhibition is -2.86%. In addition, the Potency entry in assay [10] and in [13] was “inactive” each time. Also, the outcome in assay [14] was inactive.
As to `COc1cccc(-c2nc(NCCNC(C)=O)c3ccccc3n2)c1`, the Potency in assay [1] is above 11.4 µM; in [6], above 46 µM; in assay [7], above 46 µM; in assay [19] it was 3.98 µM (active); in [11], 31.6 µM (active); in assay [16], 28.2 µM (active). Further, the activity change, negative = inhibition in assay [2] was -4.33%; in [4], 8.46%. In addition, in [5], the activity, negative = inhibition is 3.51%. The Potency result in assay [8], in [9], in [10] and in assay [13] was “inactive” throughout. Further, the result in assay [14] was inactive.
